# Compound activity as filed in PubChem.
# In the library only some 7.7% were active in any assay of this set; here they are far more common.
# RE007 growth inh = less growth of the S. pombe RE007 Vpr strain | Potency, µM (doses to about 92.2 µM), for inactives: at the highest dose activity change, negative = less growth, most hits filed as inhibitors | 360,000 tested, 0.21% active | S. pombe RE007 Vpr strain, BacTiter-Glo ATP luminescence, 24 h; active = well fitted falling curve with a large enough effect; inconclusive = small, poorly fitted or top-dose-only effect; inactive = no such curve, though single readings can be large or run the other way; note: potency is the fitted concentration of half-maximal effect; nearly all actives have a fitted effect of over 50% in size
#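 Fission yeast RE007 carrying one integrated HIV-1 vpr copy, seeded at OD 0.01 in PMG+AL medium with 23 nL pinned compound. Grown 24 h at 30 degrees; viability read by BacTiter-Glo luminescence after 5 min.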
# Sm TGR block = S. mansoni TGR enzyme inhibition. purified TGR, DTNB reduction, TNB absorbance 405 nm. Potency, µM (highest dose often 114 µM), inactives show at the top dose activity change, negative = inhibition, most hits filed as inhibitors. 360,000 tested, 3% active. AID 485364; note: potency is the fitted concentration of half-maximal effect; nearly all actives have a fitted effect of over 60% in size
#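 Kinetic colorimetric format: TGR-catalysed, NADPH-driven DTNB reduction monitored via TNB absorbance. Enzyme dispensed at 20 nM; compound exposure 15 min at room temperature before reaction start.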
# FBPA Giardia inh = blocks Giardia fructose-bisphosphate aldolase activity. A8B2U2. purified Giardia FBPA. Potency, µM (highest dose often 59.6 µM), inactives show at the highest dose activity, negative = inhibition, most hits filed as inhibitors. 290,000 tested, 0.71% active. AID 2451; note: potency is the fitted concentration of half-maximal effect; nearly all actives have a fitted effect of over 55% in size
# Target sequence (A8B2U2 whole entry, looked up): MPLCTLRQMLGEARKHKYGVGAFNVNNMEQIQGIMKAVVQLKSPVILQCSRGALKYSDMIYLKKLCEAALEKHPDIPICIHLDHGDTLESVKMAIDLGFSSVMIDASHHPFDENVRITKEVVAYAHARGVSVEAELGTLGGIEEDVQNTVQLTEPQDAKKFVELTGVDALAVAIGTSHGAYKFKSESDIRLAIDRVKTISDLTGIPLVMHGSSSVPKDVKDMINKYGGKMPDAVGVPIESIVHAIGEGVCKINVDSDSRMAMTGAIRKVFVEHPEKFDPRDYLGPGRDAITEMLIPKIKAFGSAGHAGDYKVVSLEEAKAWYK
#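 Giardia FBPA (40 nM reagent) was preincubated 10 min at RT with compound (up to 57.5 uM final), then substrate plus GAPDH/TPI/NAD/arsenate coupling system with diaphorase/resazurin was added; resorufin fluorescence (525/598 nm) was read after 20 min.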
# HCMV inh = human cytomegalovirus inhibition; 410,000 tested, 4.5% active; activity change, negative = inhibition, % at 57.5 µM; HFF cells, HCMV-luciferase reporter, 72 h; stronger effect = lower value; AID 1259415; in the data active = activity change below about -60%; inconclusive = no clear call, values can overlap the other calls; inactive = above about -39%
#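 Human foreskin fibroblasts infected with luciferase-reporter HCMV at MOI 1 PFU/cell, compounds at two doses. Luciferase measured 72 h post infection; normalized to buffer-only basal and Salinomycin (10uM) controls.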
# FMDV inh = foot and mouth disease virus antiviral activity | 410,000 tested, 1.2% active | FMDV antiviral cell-based qHTS | Potency, µM (series often up to 57.9 µM), without a hit: at the highest dose activity change, negative = inhibition, actives largely listed as inhibitors; calls by dose curve; tested in HEK293T cells; note: read-out not given here; potency is the fitted concentration of half-maximal effect; nearly all actives have a fitted effect of over 45% in size
# TbPYK inhibitor = T. brucei pyruvate kinase inhibition; TbPYK enzyme, Kinase-Glo Plus ATP luminescence, 45 min; Potency, µM (series often up to 76.8 µM), for the others: at the highest dose activity, negative = inhibition, usual class: inhibitors; 410,000 tested, 0.12% active; AID 624173; note: potency is the fitted concentration of half-maximal effect; nearly all actives have a fitted effect of over 50% in size
#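 ADP (130 uM final) triggers the TbPYK reaction after compound addition; incubation is 45 min at room temperature. Kinase-Glo Plus is then added and luminescence imaged. Normalized data are fitted to concentration-effect curves.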
# * marks the source's active call; other numbers are inactive results; ? = inconclusive; . = no result given; ! = not active in a repeat; [ ] = another dose, or the depositor's remark. Unless noted, calls come from the whole dose curve; as a rule, active = well fitted curve in the direction sought with a large enough effect; inconclusive = small, poorly fitted or top-dose-only effect, or another doubt; inactive = no such curve, though single readings can be large; an effect the other way counts as inactive or inconclusive. % is set by controls: 0 for no effect and ±100 for the full control effect.
SMILES,RE007 growth inh,Sm TGR block,FBPA Giardia inh,HCMV inh,FMDV inh,TbPYK inhibitor
CCc1c(C2(O)CCCCC2)[nH]c2ccc(C(F)(F)F)cc12,?,-3%,6%,-26,40µM*,-5%
CC(C)CO/N=C1/C[C@@H](O)[C@@H](O)[C@@H]2[C@H]3C(=O)N(c4ccc(F)cc4F)C(=O)[C@@H]3CC[C@H]12,.,.,-3%[12.9 µM],.,.,.
Cn1ncc2c(N3CCN(c4ccc(Cl)c(Cl)c4)CC3)ncnc21,1%,-1%,8%,-27,11µM*,4%
Cc1ccc(S(=O)(=O)c2nnn3c2nc(NCc2ccccc2Cl)c2sccc23)cc1,.,1%,.,-4,-13%,-5%
COc1cccc(-c2nnc(SCC3CNC(=O)O3)n2-c2ccc(Cl)cc2)c1 (centres undefined),-10%,-5%,9%,-101*,-29%,-20%
COC(=O)C(c1ccc(Br)cc1)(c1cn(C)c2ccccc12)C(Nc1ccccc1)c1ccccc1 (centres undefined),.,.,.,-79*,.,.
CSc1ccc(CN2C(=O)C(C)ON=C2c2ccccc2F)cc1 (centres undefined),5%[18.4 µM],.,.,-98*,-21%,-6%
CC1CCCN(c2cccc3c2S(=O)(=O)N(Cc2cccc(F)c2)[C@@H](C)[C@H](c2ccccc2)O3)C1 (some centres undefined),.,.,.,-15,.,.
COc1cccc(-c2ccnc3c(-c4ccc(F)cc4)c(C)nn23)c1,.,7%,.,-14,-4%,-2%
O=C1OCC2=C1C(c1ccc(F)cc1)Sc1ccccc1N2 (centres undefined),2%,0%,-18%,-17,.,6%
COc1ccc(N2C(=O)CC(Nc3cccc([N+](=O)[O-])c3)C2=O)cc1 (centres undefined),-17%,?,0%,-4,3%,0%
Cc1c(C(=O)N(C)Cc2cccc3ncccc23)cnn1-c1nccc(-c2ccccc2F)n1,.,.,.,.,-10%,.
CSc1nc(Cl)cc(=O)[nH]1,.,2%,-3%,-39,-2%,-9%
O=C(Nc1ccc2oc(-c3ccccc3)nc2c1)c1ccco1,-10%,-11%,1%,56,5%,-10%
COc1ccc(C)cc1NC(=O)c1cc(S(=O)(=O)N2CCCCC2)c[nH]1,.,0%,.,?,-16%,7%
Cc1nn(-c2ccccc2)c(Cl)c1/C=C(\C#N)C(=O)NC(C)C,48%,3%,1%,?,25µM*,-1%
CCOCCc1nn2c(=O)cc(COC(=O)c3ccccc3Br)nc2s1,.,-5%,.,-1,12%,0%
CCCC(=O)NC1CCc2cc(OC)c(OC)c(OC)c2-c2ccc(OC)c(=O)cc21 (centres undefined),2%,.,.,-91*,-6%,-2%
CC(=O)Nc1ccc(S(=O)(=O)N(C)c2ccc(OCCOc3ccccc3F)cc2)cc1,-4%,.,.,0,-10%,10%
O=C(Nc1c(F)cccc1F)c1cnc(N2CCN(c3ccccn3)CC2)c2ccccc12,?,-22%,-7%,?,13µM*,3%
NC(=O)/C=C\C(=O)Nc1cccc(C(F)(F)F)c1,18µM*,3.5µM*,4%,-39,.,-3%
CCC(C)Sc1cc(-c2nc3cc(C)ccn3c2NC2CCCCC2)ccc1OC (centres undefined),?,.,.,-84*!,?,0%
CCCCN(C(=O)CSc1nncn1-c1ccccc1)c1c(N)n(Cc2ccccc2)c(=O)[nH]c1=O,-1%,-1%,11%,-62*,1%,-2%
COc1ccc(/C=C2/C(=O)NC(=O)N(Cc3ccco3)C2=O)cc1,.,.,-7%,.,.,.
COc1ccc(N(C)S(=O)(=O)c2cccc(C(=O)Nc3nc4ccccc4[nH]3)c2)cc1,3%,-9%,-2%,?,?,-2%
SMILES,RE007 growth inh,Sm TGR block,FBPA Giardia inh,HCMV inh,FMDV inh,TbPYK inhibitor
CC(C)c1ccc(NC(=O)Nc2nc(C(N)C3CCCCC3)cs2)cc1 (centres undefined),2%,.,.,-101*,?,-2%
O=S(=O)(N1CC[C@@]23C1=CC=C[C@@H]2N(S(=O)(=O)C(F)(F)F)c1ccccc13)C(F)(F)F,.,.,.,35,.,.
COC(=O)C1=C(C)N(Cc2ccco2)C(=O)/C1=C\c1ccc(N(C)C)cc1,15%,-34%,-4%,-23,-12%,0%
O=C1C(=O)N(C2CCN(C(=O)c3cccc(Cl)c3)CC2)CCN1Cc1ccc(F)cc1,.,1%,.,-1,-18%,2%
O=C(NCc1ccco1)c1nc2nc(-c3cccs3)cc(C(F)(F)F)n2n1,-2%,32µM*,-5%,178,-1%,-14%
CCCN(c1ccc(OCC)cc1)c1ncnc2nc[nH]c12,6%,2%,-16%,?,5%,-4%
Nc1nc(NC(=O)CCCC(=O)O)nn1-c1ccccc1,1%,4%,-5%,-5,-4%,-1%
COc1ccc(NC(=O)C2CC23CCN(Cc2cccc4ncccc24)CC3)cc1Cl (centres undefined),.,.,.,.,-18%,.
CC[N+](C)(C)CC/C=C1/c2ccccc2Sc2ccc(Cl)cc21,3%,-27%,-6%,11,-8%,1%
CCOc1ccccc1NC(=O)Cn1nnc(C(=O)NCc2ccco2)c1N,-15%,-9%,0%,-90*,9%,5%
COc1ccc(C(C)=O)cc1COC(=O)c1cccnc1Cl,0%,13µM*,-5%,-9,-8%,-1%
COc1ccc([C@H]2C[C@H](O)[C@@H](n3cc(COC(=O)c4ccccc4)nn3)CN2CC2CCCCC2)cc1,-19%,.,.,-90*,?,2%
COc1cc(OC)cc(-c2cc3nc(C)c(CCC(=O)NCc4ccc(Cl)cc4)c(C)n3n2)c1,.,0%,.,-61*,13µM*,-8%
O=C(Nc1cccc(C(F)(F)F)c1)c1ccc2sc([C@H]3C[C@H](O)[C@@H](CO)O3)nc2c1,23%,.,.,-91*,20µM*,6%
CC(C)Oc1ccc(C(=O)NCC(c2ccc(N(C)C)cc2)N2CCCC2)cc1 (centres undefined),.,-25%,.,-26,-31%,-9%
CN(C)C(=O)c1ccc(NC(=O)c2cccc(S(=O)(=O)N3CCN(Cc4ccccc4)CC3)c2)cc1,-1%,.,.,18,?,-8%
